Anthrax LF inh2: blocks Bacillus anthracis lethal factor protease. P15917. inhibition, % at 10 µM. multiplex microsphere protease cleavage assay, LF. 360,000 tested, 0.12% active
VHR inh abs: blocks human VHR1 dual specificity phosphatase; inhibition, % at 13.3 µM; 290,000 tested, 0.52% active; recombinant VHR phosphatase, pNPP absorbance; P51452; in the data active = inhibition above about 50%
BoNT A protease: BoNT A light chain protease inhibition; multiplex microsphere protease substrate cleavage, flow cytometry; inhibition, % at 10 µM; 360,000 tested, 0.17% active
BoNT F protease: BoNT F light chain protease inhibition; Multiplex microsphere protease cleavage assay, flow cytometry; inhibition, % at 10 µM; 360,000 tested, 0.22% active; AID 588497; in the data active = inhibition above about 35%, passing the limit was not always enough; inconclusive = no clear call, values can overlap the other calls
SARS 3CLpro inh: SARS-CoV 3CLpro protease inhibition. recombinant SARS-CoV 3CLpro, quenched FRET peptide cleavage. 290,000 tested, 0.14% active. inhibition, % at 6 µM. AID 1706. P0C6X7; in the data active = inhibition above about 12%
Bead autofluor: flagged as autofluorescent in microsphere protease counterscreen | AID 624483 | compound autofluorescence counterscreen, microsphere flow cytometry; hits give high values | 360,000 tested, 3.1% active | fluorescence intensity (no concentration beside the values); in the data active = fluorescence intensity above about 16000; inconclusive = no clear call, values can overlap the other calls
Each line names hits and unclear results; the compound was inactive in the other large screens; ! = a repeat was not active. Sampled rows, rich in hits. Any-hit rate of the full collection: about 3.9%. Rule as the data show it, unless noted: active = inhibition above about 30%; inconclusive = no clear call, values can overlap the other calls; inactive = below that.

COc1ccc(N2CCN(C(=O)CSc3nc4nc(C)cc(C)n4n3)CC2)cc1	none (no result: VHR inh abs, SARS 3CLpro inh)
O=C(c1ccc2c(c1)OCO2)N1CCN(S(=O)(=O)c2ccc(Cl)cc2)CC1	none
O=C(Nc1ccc(C(F)(F)F)cc1)C1CCCN1S(=O)(=O)c1cccc2cccnc12 (stereo not drawn)	Bead autofluor 16378
Cc1ccc(NC(=O)CSCC#N)cc1	BoNT A protease inconclusive, Bead autofluor 18468
CC(=O)Nc1c2c(nn1-c1ccccc1C)CS(=O)(=O)C2	VHR inh abs 56.9
COC(=O)Cc1ccc(NC(=O)c2ccc(NC(=O)c3ccco3)cc2)cc1	none
CCCn1c2c(c(O)c(C(=O)Nc3ccc(C)cn3)c1=O)CCCC2	none (no result: Anthrax LF inh2, VHR inh abs, BoNT A protease, BoNT F protease, Bead autofluor)
Cc1oc(-c2ccccc2F)nc1CN1CCC(C(=O)NC2CC2)CC1	Bead autofluor 20198
Cc1c2cc(O)c(=O)cc-2oc2cc(O)c(O)cc12	VHR inh abs 122!, Bead autofluor 17336
CCN1/C(=C/c2ccc3cc(C)ccc3[n+]2CC)Sc2cc(C)c(C)cc21	BoNT A protease 49
CCOC(=O)Cn1c(C)nc2ccccc21	none
Cc1cc(C)c(NC(=O)CN2CCN3CCCC3C2)c(C)c1 (stereo not drawn)	Bead autofluor 21570!
Cc1ccc(S(=O)(=O)N2CCC(C(=O)OCC(=O)N3CCC(C)CC3)CC2)cc1C	none (no result: VHR inh abs, SARS 3CLpro inh)
COc1ccc(C2NC(=O)C(C)S2)cc1 (stereo not drawn)	Bead autofluor 24997
Cc1nnc(SC(C)C(=O)Nc2ccc(S(=O)(=O)N3CCCCCC3)cc2)s1 (stereo not drawn)	Bead autofluor 22908
Cc1ccc(/C=c2\sc3nc(-c4cccs4)nn3c2=O)o1	Bead autofluor 20038
C/C(CC(=O)NCc1ccco1)=N\NC(=O)c1ccc(Cl)cc1Cl	VHR inh abs 52
c1ccc(NC(=NCc2ccco2)c2ccccc2)cc1	none
COc1ccc(NC(=O)c2ccccc2NC(=O)C2CCCCC2C(=O)O)cc1 (stereo not drawn)	BoNT F protease inconclusive (no result: VHR inh abs, SARS 3CLpro inh)
CSc1ccc(CNCc2ccc3c(c2)OCO3)cc1	VHR inh abs 55
Brc1ccc(-c2nnc3c4ccccc4nc(N4CCOCC4)n23)cc1	Anthrax LF inh2 inconclusive, BoNT A protease inconclusive
Cc1ccccc1Cn1c(=O)n(CCCC(=O)NCc2ccco2)c(=O)c2sccc21	none
O=C(Nc1ccccc1)N1CCN(c2nc3ccccc3s2)CC1	Bead autofluor 21122
O=C(Nc1ccccc1)c1n[nH]c(Cn2cncn2)n1	Bead autofluor 23808
CC(=O)c1cccc(OCc2cc(C(=O)NCc3nc(C)c(C)s3)no2)c1	none
O=C(O)c1ccc2nc(C(F)(F)F)[nH]c2c1	BoNT A protease inconclusive, Bead autofluor 21497
O=C(NC1CCCC1)C(c1ccccc1)N(C(=O)c1ccco1)C1CCCC1 (stereo not drawn)	none
Cc1ccc2c(c1)C(=O)C(=O)N2CC(=O)Nc1ccccc1NC(=O)c1ccccn1	none
CCOc1ccc(CCNS(=O)(=O)c2ccc3c(c2)N(C(C)=O)CCO3)cc1OCC	none
CCOc1ccc(NS(=O)(=O)c2ccc(-c3ccc(=O)[nH]n3)o2)cc1	none
O=C(NCC1CCCO1)C1CC(=O)N(c2ccccc2)C1 (stereo not drawn)	none
CCN(CC)C(=O)CC(c1ccccc1)c1ccco1 (stereo not drawn)	Bead autofluor 24247
COc1cccc(NC(=O)CN(C)C(=O)C2CCN(C(=O)c3ccccc3C)CC2)c1	none (no result: VHR inh abs, SARS 3CLpro inh)
CC(C)(C)C(=O)COC(=O)c1cccc(NC(=O)c2ccco2)c1	Bead autofluor 23138
CS(=O)(=O)Nc1ccc(C(=O)NC2CCCCC2)cc1	none
Cc1ccc2oc3nc(C)c(C(=O)Nc4cccc(C(F)(F)F)c4)cc3c(=O)c2c1	BoNT A protease inconclusive, Bead autofluor 22965
O=C(c1ccncc1)N(Cc1cc2ccccc2[nH]c1=O)C1CCCCC1	Bead autofluor 20954
CN(C)/C=C1\SC(=S)N(c2ccc(F)cc2)C1=O	none (no result: Anthrax LF inh2, BoNT A protease, BoNT F protease, Bead autofluor)
CCCC(=O)Nc1nnc(Cc2ccccc2)s1	Bead autofluor 24700
Cc1ccc(-c2csc(N/N=C/c3ccco3)n2)cc1	Bead autofluor 23231
C=CCSc1nc(C)cc(/C=C\c2ccccc2)c1C#N	BoNT A protease inconclusive, Bead autofluor 21811
O=C(c1ccco1)N1CCN(c2ccc([N+](=O)[O-])c(N3CCOCC3)c2)CC1	none
CC(C)C[C@H]1CN(CCCC[C@@H]2CNC(=O)C(=O)N2CC2CCCCC2)C(=O)C(=O)N1CC1CCCCC1	none (no result: VHR inh abs, SARS 3CLpro inh)
CC(NC(=O)C1CCN(C(=O)Nc2ccccc2)CC1)c1ccc(Cl)cc1 (stereo not drawn)	none (no result: VHR inh abs, SARS 3CLpro inh)
COc1ccc(-n2nc(C(=O)NCC(=O)NCc3ccco3)c3ccccc3c2=O)cc1Cl	Bead autofluor 21931
CCNC(=O)NC(=O)COC(=O)C1CSC2(C)CCC(=O)N12 (stereo not drawn)	none
O=C(C[C@H]1C/C=C\CC[C@@H](Cc2ccc(F)cc2)C(=O)OC[C@H]2CCCN2C1=O)NCCO	none (no result: VHR inh abs, SARS 3CLpro inh)
CSc1ccccc1C(=O)NCCCn1ccnc1	VHR inh abs 54
COc1ccc(-c2oc(NC(=O)CSc3ncn[nH]3)c(C#N)c2-c2ccc(OC)cc2)cc1	Bead autofluor 22915
Cc1ccc(C)c(Nc2c([N+](=O)[O-])c(=O)oc3ccccc23)c1	none
COc1ccc(OC)c(C(=O)NC(CC(N)=O)c2ccc(N3CCC(Cc4ccccc4)CC3)c([N+](=O)[O-])c2)c1 (stereo not drawn)	none
O=C(NC1CCCCC1)N1CCCCCC1	none
Cc1nn(Cc2ccc(Cl)cc2)c(=O)n1N(C)c1ncc(C(F)(F)F)cc1Cl	none
Cn1cccc1-c1nc2ccc(NC(=O)c3ccc([N+](=O)[O-])cc3)cc2[nH]1	Bead autofluor 19889
OCCNc1nnc(-c2ccccc2)c(-c2ccccc2)n1	none (no result: VHR inh abs, SARS 3CLpro inh)
CCN1C(=O)/C(=C2\SC(=S)N(c3c(C)n(C)n(-c4ccccc4)c3=O)C2=O)c2ccccc21	BoNT A protease inconclusive, Bead autofluor 20899
CCSc1nnc([C@@H](N)Cc2c[nH]c3ccccc23)o1	none
C=CCn1c(SCc2c(C)noc2C)nc2sc3c(c2c1=O)CCCCC3	Bead autofluor 24051
CCOc1ccc(-c2noc(CCCC(=O)NC3CCCCC3)n2)cc1OC	none
Cc1cc(-c2ccccc2)nc(N/N=C/c2ccco2)n1	Bead autofluor 24412
COc1cc(C(=O)Nc2cc(S(=O)(=O)N3CCOCC3)ccc2N2CCOCC2)cc(OC)c1C	none (no result: VHR inh abs, SARS 3CLpro inh)
COc1ccc2oc(=O)c(C(=O)NC3CCCCCC3)cc2c1	VHR inh abs 50
COc1ccc(CCNC(=O)C2CCN(S(=O)(=O)N3CCCCCC3)CC2)cc1OC	Bead autofluor 22454
Fc1cccc(C2NC(=S)NC3=C2N2CCC3CC2)c1 (stereo not drawn)	Bead autofluor 17015
COc1cccc(/C=N/NC(=O)CC2C(=O)NN=C2C)c1O (stereo not drawn)	Bead autofluor 20430
